Source: PubChem BioAssay (NCATS)
Records with an inconclusive call do not appear. Activity calls are given as the source filed them. The call rests on the fitted dose curve; in most records, active means well fitted curve in the direction sought with a large enough effect; inconclusive means small, poorly fitted or top-dose-only effect, or another doubt; inactive means no such curve, though single readings can be large; an effect the other way counts as inactive or inconclusive. Where a SMILES comes first, the peptide text is derived from it. [ ]: non-standard residue; d: D form. ξ: configuration not given here. ξTyr(βOH) = NC(C(=O)O)C(O)c1ccc(O)cc1

Legend:
[1] = molecular target: Calcium and integrin-binding protein 1 (Homo sapiens) (UniProt Q99828); assay: Primary qHTS for Identification of Calcium Integrin Binding Protein 1 (CIB1) Competitor (AID 1508620);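 further: GST tagged CIB1 binding a fluorescein labelled alphaIIb integrin peptide tracer; top concentration of the series differs between compounds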
Chain of Calcium and integrin-binding protein 1 (Homo sapiens) (Q99828 whole entry, looked up): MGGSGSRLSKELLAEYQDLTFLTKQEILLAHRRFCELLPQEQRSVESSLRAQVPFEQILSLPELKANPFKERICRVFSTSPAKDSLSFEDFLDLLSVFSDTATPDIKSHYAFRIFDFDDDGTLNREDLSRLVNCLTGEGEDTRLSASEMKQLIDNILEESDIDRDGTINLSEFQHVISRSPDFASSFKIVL
Method in brief: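 Fluorescence polarization competition: GST-tagged CIB1 (1 uM final) preincubated with compound 15 min at room temperature, then FITC-labelled alphaIIb peptide (100 nM final) added. After 15 min at room temperature, polarization read at Ex 480/Em 540.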

[2] = Primary qHTS for inhibitors of nuclear receptor binding SET domain protein 2 (NSD2) in an isogenic RCH-ACV NSD2 p.E1099K mutant (9B) (AID 1645876); further: nearly all actives have a fitted effect of over 70% in size
[3] = Primary qHTS for inhibitors of nuclear receptor binding SET domain protein 2 (NSD2) in an RCH-ACV wild type WT cells (2C) (AID 1645877); further: nearly all actives have a fitted effect of over 70% in size
On the % scale 0 is the no-effect control and ±100 the full control effect.

CC(=O)OC[C@]12[C@@H](OC(=O)c3ccoc3)C[C@@H]3[C@@H](OC(C)=O)[C@]1(OC3(C)C)[C@@](C)(O)C[C@H](OC(=O)c1ccoc1)[C@@H]2OC(=O)c1ccoc1
inactive: Potency [1] | Potency [2] | Potency [3]

COc1ccc(/C=C/C(=O)O[C@@H]2[C@@H](O[C@@H]3O[C@H](CO)[C@@H](O)[C@H](O)[C@H]3O)[C@@H](O)[C@H](O[C@H]3C4C=CO[C@@H](O[C@@H]5O[C@H](CO)[C@@H](O)[C@H](O)[C@H]5O)C4[C@@]4(CO)O[C@@H]34)O[C@H]2C)cc1 (stereo not given in full)
inactive: Potency [1] | activity change, negative = viability loss [2] -15.4% [at 9.23 µM] | activity change, negative = cell killing [3] -20.7% [at 9.23 µM]

CC1=COC(OC2OC(CO)C(O)C(O)C2O)C2C(CO)CC(OC(=O)/C=C/c3ccc(O)cc3)C12 (stereo not given)
inactive: Potency [1] | Potency [2] | Potency [3]

C=C1CC[C@]2(C(=O)O[C@@H]3O[C@H](CO)[C@@H](O)[C@H](O)[C@H]3O)CC[C@]3(C)C(=CCC4[C@@]5(C)C[C@H](O)[C@@H](O[C@@H]6O[C@H](C(=O)O)[C@@H](O)[C@H](O)[C@H]6O)[C@](C)(C=O)C5CC[C@]43C)C2C1 (stereo not given in full)
inactive: Potency [1] | activity change, negative = viability loss [2] -1.03% [at 9.23 µM] | activity change, negative = cell killing [3] -2.63% [at 9.23 µM]

C[C@@H]1O[C@@H](O[C@H]2[C@H](OC(=O)[C@]34CCC(C)(C)C[C@H]3C3=CCC5[C@@]6(C)CC[C@H](O[C@@H]7O[C@H](CO[C@@H]8OC[C@H](O)[C@H](O)[C@H]8O[C@@H]8OC[C@@H](O)[C@H](O)[C@H]8O)[C@@H](O)[C@H](O)[C@H]7O)C(C)(C)C6CC[C@@]5(C)[C@]3(C)C[C@H]4O)O[C@H](CO)[C@@H](O)[C@@H]2O)[C@H](O[C@@H]2O[C@H](CO)[C@@H](O)[C@H](O)[C@H]2O)[C@H](O)[C@H]1O[C@@H]1OC[C@@H](O)[C@H](O[C@@H]2OC[C@@H](O)[C@H](O)[C@H]2O)[C@H]1O (stereo not given in full)
inactive: activity change, negative = inhibition [1] 0.603% [at 12.4 µM] | activity change, negative = viability loss [2] 4.39% [at 4.96 µM] | activity change, negative = cell killing [3] 4.37% [at 4.96 µM]

CC1CC=C2C1CC1(O)C(=O)CC2(C)C1(C)CO (stereo not given)
inactive: Potency [1] | Potency [2] | Potency [3]

CC(=O)OC1CC2(C)C(CCC(C)C23Cc2c(O)cc4c(c2O3)CNC4=O)C(C)(C)C1O (stereo not given)
inactive: Potency [1] | Potency [2] | Potency [3]

CC1(C)CC[C@]2(C(=O)O[C@@H]3O[C@H](CO[C@@H]4O[C@H](CO)[C@@H](O)[C@H](O)[C@H]4O)[C@@H](O)[C@H](O[C@@H]4O[C@H](CO)[C@@H](O)[C@H](O)[C@H]4O)[C@H]3O)[C@H](O)C[C@]3(C)C(=CCC4[C@@]5(C)CC[C@H](O[C@@H]6OC[C@@H](O)[C@H](O)[C@H]6O)[C@@](C)(C(=O)O)C5CC[C@]43C)[C@@H]2C1 (stereo not given in full)
inactive: Potency [1] | activity change, negative = viability loss [2] -2.24% [at 9.23 µM] | activity change, negative = cell killing [3] -1.62% [at 9.23 µM]

COc1cc(O)cc2c1C(=O)OC(C)C2 (stereo not given)
inactive: Potency [1] | Potency [2] | Potency [3]

CC(=C\C(C)O)/C=C(\C)C(=O)CC1CC(CC(N)=O)CC(=O)O1 (stereo not given)
inactive: Potency [1] | Potency [2] | Potency [3]

C=C1C2(C)CC3C4(C)C=CC(=O)OC(C)(C)C4CCC3(C)C1(C(=O)OC)C(=O)C(C)(O)C2=O (stereo not given)
inactive: Potency [1] | Potency [2] | Potency [3]

NC(Cc1c[nH]c2ccc(O)cc12)C(=O)O (stereo not given)
inactive: Potency [1] | Potency [2] | Potency [3]

O=C(Cc1ccccc1)OC[C@H]1O[C@H](O[C@H]2O[C@H](CO)[C@@H](O)[C@H](O)[C@H]2O)[C@H](O)[C@@H](O)[C@@H]1O
inactive: Potency [1] | Potency [2] | Potency [3]

C/C=C/C=C/C=C/C(=O)O[C@@H]1[C@@H](OC)C2=C(C(=O)N(C(CCC(=O)O)C(=O)O)C2)[C@@]2(C)CCCC(C)(C)[C@H]12 (stereo not given in full)
inactive: Potency [1] | Potency [2] | Potency [3]

COc1cc(O)cc(C)c1C(=O)OC1C(CO)OC(n2ccc(=O)[nH]c2=O)C1OC(C)=O (stereo not given)
inactive: Potency [1] | Potency [2] | Potency [3]

O=C(O)c1ccc(NC(=O)[C@H](CC2CCCC2)n2cnc(C(F)(F)F)c2)nc1
inactive: Potency [1] | Potency [2] | Potency [3]

CC(C)C1NC(=O)CNC(=O)C2CCCN2C(=O)C(Cc2c[nH]c3ccccc23)NC(=O)CNC(=O)C(C(O)c2ccc(O)cc2)NC(=O)CNC1=O (stereo not given) (cyclo(G[ξTyr(βOH)]GWPGV); configuration not given here)
inactive: Potency [1] | Potency [2] | Potency [3]

CC(C)CC[C@@H](O)[C@](C)(O)[C@H]1CC[C@@]2(O)C3=CC(=O)[C@@H]4C[C@@H](O)[C@@H](O)C[C@]4(C)[C@H]3CC[C@]12C
inactive: Potency [1] | Potency [2] | Potency [3]

C=C1CC[C@@H]2[C@](C)(CO)[C@H](O[C@@H]3O[C@H](CO)[C@@H](O)[C@H](O)[C@H]3O)CC[C@@]2(C)[C@@H]1C/C=C1/C(=O)OC[C@H]1O
inactive: Potency [1] | Potency [2] | Potency [3]

C[C@]12CCC[C@](C)(C(=O)O)C1[C@@H](O)[C@@H](O)C13CC(CCC12)C(CO)(O[C@@H]1O[C@H](CO)[C@@H](O)[C@H](O)[C@H]1O)C3 (stereo not given in full)
inactive: Potency [1] | Potency [2] | Potency [3]
